p47phox inh = p47phox (human) inhibition; P14598; p47phox/p22phox peptide binding, fluorescence polarization, 2 h; inhibition, % at 24.7 µM; 220,000 tested, 0.53% active; AID 1274
Mcl1 Bid PPI = Mcl-1/Bid interaction inhibition. 220,000 tested, 0.97% active. inhibition, % at 21.7 µM. TR-FRET Mcl-1/Bid-Dy647 peptide binding, 1536-well. Q07820;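 active means compounds that cut the binding signal by more than half at the single screening dose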;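 further: His-tagged Mcl-1 with europium anti-His antibody binding Bid BH3 peptide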
Target sequence (Q07820 whole entry, looked up): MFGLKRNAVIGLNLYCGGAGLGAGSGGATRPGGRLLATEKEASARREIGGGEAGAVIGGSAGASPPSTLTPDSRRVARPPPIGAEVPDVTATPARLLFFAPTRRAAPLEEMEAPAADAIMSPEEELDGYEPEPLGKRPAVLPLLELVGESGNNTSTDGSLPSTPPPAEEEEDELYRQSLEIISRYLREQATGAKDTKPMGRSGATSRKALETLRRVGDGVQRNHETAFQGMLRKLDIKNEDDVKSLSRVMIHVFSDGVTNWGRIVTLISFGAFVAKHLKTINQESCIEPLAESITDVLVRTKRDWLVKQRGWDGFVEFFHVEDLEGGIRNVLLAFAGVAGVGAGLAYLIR
Mcl1 Noxa PPI = disrupts binding of human Mcl-1 to Noxa peptide. TR-FRET Mcl-1/Noxa peptide binding, 2 h. inhibition, % at 21.7 µM. 220,000 tested, 1.5% active. Q07820;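 active means compounds that cut the protein-peptide binding signal by more than 50% relative to plate controls in a single-dose test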;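 further: His-tagged Mcl-1 with rhodamine Noxa BH3 peptide and terbium anti-His antibody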
eIF4E-4G inh = inhibitors of eIF4E and eIF4G interaction in translation initiation; TR-FRET eIF4E-eIF4GI(517-606) binding, 2 h; inhibition, % at 21.7 µM; 220,000 tested, 0.37% active; AID 782
14-3-3 Bad PPI = disrupts binding of bovine 14-3-3 zeta to phospho-Bad peptide; TR-FRET 14-3-3zeta/Dy647-pBad peptide displacement, 1 h; P63103; 220,000 tested, 0.71% active; inhibition, % at 21.7 µM;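 active means inhibition above about 70%, limit read from the data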
Target sequence (P63103 whole entry, looked up): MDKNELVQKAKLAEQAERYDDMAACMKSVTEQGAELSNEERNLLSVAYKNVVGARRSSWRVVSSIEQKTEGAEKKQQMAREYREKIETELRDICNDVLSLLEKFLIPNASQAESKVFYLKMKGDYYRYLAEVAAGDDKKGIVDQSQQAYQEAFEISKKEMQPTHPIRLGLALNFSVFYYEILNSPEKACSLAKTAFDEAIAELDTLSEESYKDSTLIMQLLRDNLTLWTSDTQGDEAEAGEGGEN
Bim-Mcl-1 = disrupts Bim peptide binding to human Mcl-1; Q07820; Bead-based flow cytometry, Bim peptide-Mcl-1 binding; inhibition, % at 10 µM; 190,000 tested, 0.1% active; in the data active means inhibition above about 40%
Of the large screens only hits and unclear results are named; the others gave an inactive call; [ ] = dose if it differs, or a comment. A selection: hits, their analogues and other compounds. The true share with any hit is near 3.3%.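 How the source made its calls, unless noted: active means inhibition above about 30% (limit read from the data); inactive means the rest.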

COC(=O)c1cccc(C23CC4(C2)[C@H](CN(Cc2cccnc2)[C@@H]4c2ccccc2)C3c2ccccc2)c1 (some centres undefined)	none (no result: Bim-Mcl-1)
COc1ccc2c(c1)OC1=C(C(=O)CCC1)C2C1=C(O)CCCC1=O (centres undefined)	14-3-3 Bad PPI 73
Cc1ccc2sc(N(CCCN(C)C)C(=O)CN3C(=O)c4ccccc4C3=O)nc2c1C	none
CCn1cc(C(=O)OCC(=O)c2cc(C)n(-c3ccc(OC(F)F)cc3)c2C)c(=O)c2ccc(C)nc21	eIF4E-4G inh 44.9[fluorescence artefact?]
Nc1c(C(=O)N/N=C/c2ccc(Cl)cc2)cnn1-c1ccccc1	none (no result: Bim-Mcl-1)
Cc1nnc(Sc2c(N)n(C)c(=O)[nH]c2=O)s1	Mcl1 Bid PPI 100.0
COc1ccccc1NC(=S)Nc1ccc2cn[nH]c2c1	none
COC(=O)c1cc([N+](=O)[O-])c(-n2cncn2)c([N+](=O)[O-])c1	none
CC(NS(C)(=O)=O)C(c1cccs1)N1CCN(Cc2ccccc2)CC1 (centres undefined)	p47phox inh 168.6
C/C(N)=C(/C#N)C(=O)CSc1nnc(-c2ccc3c(c2)OCO3)o1	p47phox inh 42
c1ccc2c(c1)ncn2CCCCOc1ccc2c(c1)CCC2	Mcl1 Bid PPI 69
Cc1ccc(C2CC(C(F)(F)F)n3nc(C(=O)NCCN4CCOCC4)cc3N2)cc1 (centres undefined)	none
COc1ccc(C(C(=O)NC2CCCCC2)N(Cc2ccco2)C(=O)CNC(=O)c2ccco2)cc1 (centres undefined)	none
O=C(O)CCCCC1CCSS1 (centres undefined)	Mcl1 Bid PPI 97, Mcl1 Noxa PPI 74, eIF4E-4G inh 72, 14-3-3 Bad PPI 99
C=CCn1c(SCC(=O)OCC)nc(C(F)(F)F)cc1=O	none
COc1cc(OC)nc(NC(=O)CSc2nc3ccccc3o2)n1	none
CC(C)Oc1ccc(C(=O)NC2(C(F)(F)F)NC(=O)N(CCCc3ccccc3)C2=O)cc1 (centres undefined)	none
Cc1cc(C)n2nc(/C(C#N)=C/c3ccccn3)c(C#N)c2n1	none
O=C(Nc1ccc2c(c1)OCCO2)c1ccccn1	none
Cc1cc(C(=O)OCC(=O)Nc2sc3c(c2C#N)CCC(C)C3)c2ccccc2n1 (centres undefined)	Mcl1 Noxa PPI 93
CCc1ccc(NC(=O)CSc2nnc(Cn3c(=O)sc4ccccc43)n2C)cc1	none
COc1ccc(NC(=O)CSc2ccc3c4c(cccc24)C(=O)c2ccccc2-3)cc1	none
O=C(N/N=C\c1c(O)ccc2ccccc12)c1ccc(Cn2cccn2)o1	Mcl1 Noxa PPI 51
Cc1[nH]nc2c1C(c1ccsc1)C1=C(CC(C)(C)CC1=O)N2 (centres undefined)	none
O=C(CCNc1ccc(Cl)cc1)c1cccs1	none
COc1ccc(-c2cc3ccccc3oc2=O)cc1NC(=S)NC(=O)c1ccc2c(c1)OCCO2	14-3-3 Bad PPI 77.4[fluorescence artefact?]
CCCN1CCC(NCc2cn(C)nc2-c2ccc(Oc3ccccc3)cc2)CC1	none (no result: Bim-Mcl-1)
Cn1c(SCC(=O)O)nnc1-c1ccc2ncccc2c1	none (no result: Bim-Mcl-1)
N#CC(C#N)=C1c2cc(S(=O)(=O)NCCO)ccc2-c2ccc(S(=O)(=O)NCCO)cc21	none (no result: Bim-Mcl-1)
Cc1ccc(NC(=O)CN2C(=O)S/C(=C/c3ccc(-c4cc(C(=O)O)ccc4C)o3)C2=O)cc1C	Mcl1 Bid PPI 93.5, Mcl1 Noxa PPI 84.3, eIF4E-4G inh 40.0, 14-3-3 Bad PPI 76.5[fluorescence artefact?]
O=C(O)c1cc(-c2ccc(/C=C3\NC(=O)N(c4ccccc4)C3=O)o2)ccc1Cl	Mcl1 Noxa PPI 73 (no result: Bim-Mcl-1)
CCn1cnc2sc(C(=O)N3CCN(Cc4ccc5c(c4)OCO5)CC3)c(C)c2c1=O	p47phox inh 85
COc1ccc2c(c1)CCC(C)N2C(=O)C(=O)c1c[nH]c2ccccc12 (centres undefined)	none (no result: Bim-Mcl-1)
COc1cc(/C=C2/SC(=Nc3ccc(O)cc3)NC2=O)cc(OC)c1O	Mcl1 Noxa PPI 50.6
CCCC1=C(C(=O)OCC)C(c2ccc(OC)c(C)c2OC)C(C#N)=C(N)O1 (centres undefined)	none
O=C(O)C1=C[C@@H](C2CCCCC2)C[C@@H](OCCCCO)O1	none
O=C(COc1ncnc2ccccc12)Nc1ccccc1[N+](=O)[O-]	none
CCC1CCCCN1C(=O)c1sc2ncnc(N(CC)CC)c2c1C (centres undefined)	none
Cc1cc(OCC(=O)N(C(C)C)C(C)C)cc(C)c1Br	none
CCCC1COC(Cn2cncn2)(c2ccc(C)cc2)O1 (centres undefined)	14-3-3 Bad PPI 88
Cc1ccc(N2CSC3=C(C#N)C(c4cccs4)CC(=O)N3C2)cc1 (centres undefined)	none
Cc1cc(C)cc(-n2c(SCC(=O)NCc3ccc4c(c3)OCO4)nc3ccccc3c2=O)c1	none
COc1cc(C2Nc3cccc4cccc(c34)N2)ccc1OC(C)=O	Mcl1 Noxa PPI 69.3
CN(C)c1ccc(/C=C/C(=O)c2cc(Cl)ccc2O)cc1	p47phox inh 79 (no result: Bim-Mcl-1)
CCN(CC)CCOC(=O)c1ccc(NC(=O)c2ccc(Cl)c(S(=O)(=O)N3CCCCCC3)c2)cc1	none
COc1ccc(CNc2ncnc3c2[nH]c2cc(OC)c(OC)cc23)cc1	Mcl1 Noxa PPI 52 (no result: Bim-Mcl-1)
COc1ccc(OCCOC(=O)c2nc3nccc(C)n3n2)cc1	none
CC(=O)Nc1ccc(NS(=O)(=O)c2cc(-c3n[nH]c(=O)c4ccccc34)ccc2C)cc1	none (no result: Bim-Mcl-1)
Cc1ccc2nc(Cl)c(/C=N/NC(=O)[C@H]3C[C@@H]3c3ccccc3)cc2c1	p47phox inh 31
Cc1cccnc1Nc1nc(-c2ccc(O)c(O)c2)cs1	Mcl1 Noxa PPI 69
O=C1CCCC2=C1C(c1ccc(O)c(O)c1)Nc1ccc3ncccc3c12 (centres undefined)	Mcl1 Noxa PPI 76.8
Cc1cc(C)cc(NS(=O)(=O)c2ccc3c(c2)c(=O)n(C)c(=O)n3C)c1	none
O=C(NC(=O)N1CCN(c2ccc([N+](=O)[O-])cn2)CC1)c1c(Cl)cccc1Cl	none (no result: Bim-Mcl-1)
COc1ccc(CN2CCN(C(=O)c3cccnc3)CC2)cc1Br	none
O=C(Nc1nc2ccc(Cl)cc2s1)C1CCCO1 (centres undefined)	none
COc1ccc(CN(C)CC(=O)NC(C)c2ccccc2)c(OC)c1 (centres undefined)	Mcl1 Bid PPI 56 (no result: p47phox inh)
C=C(C)c1cccc(C(C)(C)NC(=O)N(C)C2CCN(C)CC2)c1	p47phox inh 110
CC(NCc1ccccc1)C1COc2ccccc2O1 (centres undefined)	Mcl1 Bid PPI 60 (no result: Mcl1 Noxa PPI)
COCCCN(C(=O)c1cc2c(s1)CCC2)c1c(N)n(Cc2ccccc2)c(=O)[nH]c1=O	Mcl1 Noxa PPI 53
CC(=O)NC(Cc1c[nH]c2ccccc12)C(=O)OCC(=O)N1CCCCCC1 (centres undefined)	none
Cc1c(Cl)cccc1NS(=O)(=O)c1ccc2c(c1)C1C=CCC1C(c1ccc(C(=O)O)cc1)N2 (centres undefined)	Mcl1 Bid PPI 100, Mcl1 Noxa PPI 103, eIF4E-4G inh 50, 14-3-3 Bad PPI 91
Cn1ccs/c1=N\C(=O)Nc1cccc(Cl)c1	none
Cc1ccc(NC(=S)N(CCN2CCOCC2)Cc2cc3cc4c(cc3[nH]c2=O)OCO4)cc1	none
Cc1ccc(N2C(=O)SC(Cc3ccccc3)C2=O)cc1 (centres undefined)	none (no result: Bim-Mcl-1)
O=C(NCc1ccco1)C(=O)c1cn(CC(=O)N2CCCCC2)c2ccccc12	none
Cc1ccc(C(C(=O)NCc2ccco2)N(Cc2ccco2)C(=O)CNC(=O)c2ccco2)cc1 (centres undefined)	p47phox inh 67.2
O=C1CCCC2(O)C1C(c1cccc(Br)c1)NC(=O)N2Cc1ccccc1 (centres undefined)	Bim-Mcl-1 41
